Reference: PubChem BioAssay (Tox21)
Records with an inconclusive call do not appear. Activity calls are given as the source filed them. Calls come from the whole dose curve; as a rule, active = well fitted curve in the direction sought with a large enough effect in the repeat runs; inconclusive = weak or mixed curves; inactive = no such curve, though single readings can be large; an effect the other way counts as inactive or inconclusive.

Tests used:
[1] = target: Cytochrome P450 2D6 (Homo sapiens) (UniProt P10635); experiment: Cytochrome P450 Family 2 Subfamily D Member 6 (CYP2D6) small molecule antagonists: luciferase reporter qHTS assay (AID 1671196); note: nearly all actives have a fitted effect of over 50% in size; note: potency is the fitted concentration of half-maximal effect; for activity change, negative = inhibition: series mostly up to about 120 µM
Chain of Cytochrome P450 2D6 (Homo sapiens) (P10635 whole entry, looked up): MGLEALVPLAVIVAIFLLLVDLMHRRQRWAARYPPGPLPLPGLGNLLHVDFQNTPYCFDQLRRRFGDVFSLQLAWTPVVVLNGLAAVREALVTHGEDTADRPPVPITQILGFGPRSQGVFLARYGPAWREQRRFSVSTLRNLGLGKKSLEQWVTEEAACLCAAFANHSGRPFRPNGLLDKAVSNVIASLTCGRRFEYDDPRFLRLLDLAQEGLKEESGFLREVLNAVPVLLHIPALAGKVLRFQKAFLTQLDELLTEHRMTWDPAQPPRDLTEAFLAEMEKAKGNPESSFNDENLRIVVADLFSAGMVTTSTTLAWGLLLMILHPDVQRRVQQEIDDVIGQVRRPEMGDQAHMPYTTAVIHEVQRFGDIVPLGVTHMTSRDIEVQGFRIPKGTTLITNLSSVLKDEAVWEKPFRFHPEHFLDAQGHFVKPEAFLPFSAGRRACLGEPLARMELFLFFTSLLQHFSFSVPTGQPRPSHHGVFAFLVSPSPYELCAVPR
In short: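 Enzyme and proluciferin substrate were first combined with test chemical for 10 min at room temperature. Adding NADPH regeneration solution started a 1 h reaction, stopped with luciferin detection reagent and read by luminescence 20 min later.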

[2] = target: Cytochrome P450 2C19 (Homo sapiens) (UniProt P33261); experiment: Cytochrome P450 Family 2 Subfamily C Member 19 (CYP2C19) small molecule antagonists: luciferase reporter qHTS assay (AID 1671197); note: nearly all actives have a fitted effect of over 65% in size; note: potency is the fitted concentration of half-maximal effect; for activity change, negative = inhibition: series mostly up to about 120 µM
Chain of Cytochrome P450 2C19 (Homo sapiens) (P33261 whole entry, looked up): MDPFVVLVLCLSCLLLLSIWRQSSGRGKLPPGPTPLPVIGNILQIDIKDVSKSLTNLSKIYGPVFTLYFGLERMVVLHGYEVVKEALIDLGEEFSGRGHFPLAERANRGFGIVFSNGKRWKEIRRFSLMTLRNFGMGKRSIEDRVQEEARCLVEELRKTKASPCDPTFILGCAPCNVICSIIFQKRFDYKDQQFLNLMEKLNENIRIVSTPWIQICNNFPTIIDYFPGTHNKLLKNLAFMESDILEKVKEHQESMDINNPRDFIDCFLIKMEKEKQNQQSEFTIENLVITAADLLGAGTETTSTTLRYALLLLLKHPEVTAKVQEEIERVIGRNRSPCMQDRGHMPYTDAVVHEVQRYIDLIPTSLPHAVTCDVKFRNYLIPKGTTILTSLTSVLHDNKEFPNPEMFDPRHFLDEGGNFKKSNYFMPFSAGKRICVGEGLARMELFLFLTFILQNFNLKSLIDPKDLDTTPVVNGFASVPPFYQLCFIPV
In short: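 Relative luminescence units recorded 20 min after the detection reagent stopped a 1 h, 37C CYP2C19 reaction on proluciferin substrate, which was started by NADPH regeneration following 10 min room-temperature compound preincubation; ketoconazole positive control.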

[3] = target: Cytochrome P450 2C9 (Homo sapiens) (UniProt P11712); experiment: Cytochrome P450 Family 2 Subfamily C Member 9 (CYP2C9) small molecule antagonists: luciferase reporter qHTS assay (AID 1671198); note: nearly all actives have a fitted effect of over 50% in size; note: potency is the fitted concentration of half-maximal effect; for activity change, negative = inhibition: series mostly up to about 120 µM
Chain of Cytochrome P450 2C9 (Homo sapiens) (P11712 whole entry, looked up): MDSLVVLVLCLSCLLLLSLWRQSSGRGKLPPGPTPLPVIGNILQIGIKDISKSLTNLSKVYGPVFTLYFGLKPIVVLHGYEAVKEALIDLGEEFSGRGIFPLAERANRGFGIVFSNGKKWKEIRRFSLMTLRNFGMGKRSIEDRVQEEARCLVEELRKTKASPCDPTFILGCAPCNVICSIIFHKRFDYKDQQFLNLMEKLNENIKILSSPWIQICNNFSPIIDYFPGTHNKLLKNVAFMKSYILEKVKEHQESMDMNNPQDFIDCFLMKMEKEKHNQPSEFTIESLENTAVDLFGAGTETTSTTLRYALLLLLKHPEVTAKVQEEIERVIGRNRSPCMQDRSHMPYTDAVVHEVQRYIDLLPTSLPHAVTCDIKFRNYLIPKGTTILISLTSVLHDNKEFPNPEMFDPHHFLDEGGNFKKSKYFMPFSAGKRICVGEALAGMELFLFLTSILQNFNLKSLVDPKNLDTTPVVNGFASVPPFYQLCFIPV
In short: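 Enzyme-substrate mix preincubated with compound 10 min at room temperature; reaction started with NADPH regeneration solution, 1 h 37C. Luminescent luciferin product read after 20 min detection reagent.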

[4] = target: Cytochrome P450 1A2 (Homo sapiens) (UniProt P05177); experiment: Cytochrome P450 Family 1 Subfamily A Member 2 (CYP1A2) small molecule antagonists: luciferase reporter qHTS assay (AID 1671199); note: nearly all actives have a fitted effect of over 50% in size; note: potency is the fitted concentration of half-maximal effect; for activity change, negative = inhibition: series mostly up to about 120 µM
Chain of Cytochrome P450 1A2 (Homo sapiens) (P05177 whole entry, looked up): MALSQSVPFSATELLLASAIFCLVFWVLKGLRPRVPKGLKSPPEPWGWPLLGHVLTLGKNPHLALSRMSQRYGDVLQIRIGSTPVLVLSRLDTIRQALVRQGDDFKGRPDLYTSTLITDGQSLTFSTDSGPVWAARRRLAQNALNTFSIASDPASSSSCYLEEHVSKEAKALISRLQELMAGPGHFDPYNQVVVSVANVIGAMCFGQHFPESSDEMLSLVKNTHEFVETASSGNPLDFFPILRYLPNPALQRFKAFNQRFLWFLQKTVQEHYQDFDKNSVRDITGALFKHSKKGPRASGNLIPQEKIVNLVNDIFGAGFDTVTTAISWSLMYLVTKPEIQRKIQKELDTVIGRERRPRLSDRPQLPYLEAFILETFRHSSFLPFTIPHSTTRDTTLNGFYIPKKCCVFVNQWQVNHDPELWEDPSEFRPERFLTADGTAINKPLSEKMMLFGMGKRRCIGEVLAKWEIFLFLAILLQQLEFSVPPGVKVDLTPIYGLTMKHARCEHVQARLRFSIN
In short: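 Compounds were incubated with CYP1A2 and a luminogenic proluciferin substrate for 10 min at room temperature before the reaction was started with NADPH regeneration solution. After 1 h, detection reagent was added and light output, proportional to CYP activity, was recorded.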

[5] = target: Voltage-gated inwardly rectifying potassium channel KCNH2 (Homo sapiens) (UniProt Q12809); experiment: Human Ether-a-go-go-Related Gene (hERG) channel small molecule antagonists: fluorescence cell-based qHTS assay (AID 1671200); note: nearly all actives have a fitted effect of over 50% in size; note: potency is the fitted concentration of half-maximal effect;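 for activity change, negative = inhibition: hERG-expressing U2OS cells given a thallium stimulus after FluxOR II dye loading; series mostly up to about 77 µM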
Chain of Voltage-gated inwardly rectifying potassium channel KCNH2 (Homo sapiens) (Q12809 whole entry, looked up): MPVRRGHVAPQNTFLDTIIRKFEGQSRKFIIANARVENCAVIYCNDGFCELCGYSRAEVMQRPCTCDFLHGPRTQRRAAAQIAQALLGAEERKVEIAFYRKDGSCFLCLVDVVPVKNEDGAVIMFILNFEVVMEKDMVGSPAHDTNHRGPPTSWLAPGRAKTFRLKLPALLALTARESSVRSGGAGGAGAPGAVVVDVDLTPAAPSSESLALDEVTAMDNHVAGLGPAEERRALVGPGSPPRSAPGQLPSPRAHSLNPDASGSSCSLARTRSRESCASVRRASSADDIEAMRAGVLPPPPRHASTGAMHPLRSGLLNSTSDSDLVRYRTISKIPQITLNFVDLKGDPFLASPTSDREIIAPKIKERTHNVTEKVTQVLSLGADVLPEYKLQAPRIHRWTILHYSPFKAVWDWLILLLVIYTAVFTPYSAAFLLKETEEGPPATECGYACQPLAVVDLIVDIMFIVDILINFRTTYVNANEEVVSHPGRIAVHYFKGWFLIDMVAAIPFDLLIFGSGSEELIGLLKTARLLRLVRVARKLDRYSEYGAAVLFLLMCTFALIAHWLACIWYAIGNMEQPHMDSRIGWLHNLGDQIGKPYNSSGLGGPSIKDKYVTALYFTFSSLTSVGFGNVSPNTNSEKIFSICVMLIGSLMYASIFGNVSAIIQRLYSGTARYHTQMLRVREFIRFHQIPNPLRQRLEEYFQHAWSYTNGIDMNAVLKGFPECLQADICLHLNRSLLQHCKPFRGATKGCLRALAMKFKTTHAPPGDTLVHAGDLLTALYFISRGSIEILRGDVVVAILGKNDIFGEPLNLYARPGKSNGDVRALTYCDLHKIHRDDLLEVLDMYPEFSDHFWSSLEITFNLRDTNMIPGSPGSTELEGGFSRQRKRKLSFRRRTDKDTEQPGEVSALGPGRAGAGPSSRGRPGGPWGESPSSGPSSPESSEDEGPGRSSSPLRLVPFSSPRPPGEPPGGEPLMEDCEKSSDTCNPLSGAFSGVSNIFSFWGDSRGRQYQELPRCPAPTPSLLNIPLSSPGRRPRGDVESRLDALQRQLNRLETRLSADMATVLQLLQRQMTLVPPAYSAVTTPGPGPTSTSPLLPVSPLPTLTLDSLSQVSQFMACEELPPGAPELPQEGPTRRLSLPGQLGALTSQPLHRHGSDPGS
In short: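 First, 1000 cells per well are seeded and cultured overnight at 37 C. Next, FluxOR II dye is loaded for 1 h at room temperature, protected from light. After 10 more minutes, stimulus is added and fluorescence is read.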

[6] = target: Cytochrome P450 3A4 (Homo sapiens) (UniProt P08684); experiment: Cytochrome P450 Family 3 Subfamily A Member 4 (CYP3A4) small molecule antagonists: luciferase reporter qHTS assay (AID 1671201)
Chain of Cytochrome P450 3A4 (Homo sapiens) (P08684 whole entry, looked up): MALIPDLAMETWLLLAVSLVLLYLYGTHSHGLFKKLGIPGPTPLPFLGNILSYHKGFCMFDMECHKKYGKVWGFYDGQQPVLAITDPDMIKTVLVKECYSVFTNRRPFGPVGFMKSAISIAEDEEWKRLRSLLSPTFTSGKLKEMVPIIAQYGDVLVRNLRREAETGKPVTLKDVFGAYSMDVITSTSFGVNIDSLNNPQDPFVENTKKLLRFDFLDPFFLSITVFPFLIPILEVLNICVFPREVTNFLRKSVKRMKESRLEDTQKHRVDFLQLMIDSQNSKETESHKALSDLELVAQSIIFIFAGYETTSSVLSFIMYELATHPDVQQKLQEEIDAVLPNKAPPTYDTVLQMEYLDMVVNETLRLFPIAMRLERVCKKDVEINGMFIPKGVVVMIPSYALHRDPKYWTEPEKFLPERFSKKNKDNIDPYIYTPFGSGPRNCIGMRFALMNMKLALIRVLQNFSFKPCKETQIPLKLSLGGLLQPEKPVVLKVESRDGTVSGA
In short: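 Enzyme and proluciferin substrate are mixed with test chemicals for 10 min, then NADPH regeneration system drives turnover for 1 h at room temperature. A detection reagent halts the reaction; luminescence after 20 min gives relative activity.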
% is set by controls: 0 for no effect and ±100 for the full control effect.

Cc1cc2c(cc1S(N)(=O)=O)S(=O)(=O)CCC2
inactive: Potency [1] | Potency [2] | Potency [3] | Potency [4] | Potency [5] | Potency [6]

CN(C)CCCSc1ccccc1NC(=O)/C=C/c1ccccc1
inactive: Potency [3] | Potency [4] | Potency [5] | Potency [6]
active: Potency [1] 0.389 µM | Potency [2] 38.9 µM

CC1(C)C(O)C(C)(C)C1O (configuration not stated)
inactive: Potency [1] | Potency [2] | Potency [3] | Potency [4] | Potency [5] | Potency [6]

CCN(CC)CCNC(=O)c1cc(S(C)(=O)=O)ccc1OC
inactive: Potency [2] | Potency [3] | Potency [4] | Potency [5] | Potency [6]
active: Potency [1] 12.3 µM

CCSC(=O)N(CC(C)C)CC(C)C
inactive: Potency [1] | Potency [2] | Potency [3] | Potency [4] | Potency [5] | Potency [6]

CCOC(C)(C)C
inactive: Potency [1] | Potency [2] | Potency [3] | Potency [4] | Potency [5] | Potency [6]

C[C@H](NC(CCc1ccccc1)C(=O)O)C(=O)N1CCC[C@H]1C(=O)O (some centres not stated)
inactive: Potency [1] | Potency [2] | Potency [3] | Potency [4] | Potency [6]

CCCCOCCOCCOCCCC
inactive: Potency [1] | Potency [2] | Potency [3] | Potency [4] | Potency [6]

CC1=CC(C)C(C=O)CC1 (configuration not stated)
inactive: Potency [1] | Potency [2] | Potency [3] | Potency [4] | Potency [6]

CO[C@]12C[C@@H](COC(=O)c3cncc(Br)c3)CN(C)[C@@H]1Cc1cn(C)c3cccc2c13
inactive: Potency [3]
active: Potency [1] 0.0692 µM | Potency [2] 2.45 µM | Potency [5] 1.07 µM

CN1CCCC1
inactive: Potency [1] | Potency [2] | Potency [3] | Potency [4] | Potency [5] | Potency [6]

CCC(=O)OC(C)c1ccccc1 (configuration not stated)
inactive: Potency [1] | Potency [2] | Potency [3] | Potency [4] | Potency [6]

N[C@@H](C(=O)N[C@@H]1C(=O)N2C(C(=O)O)=C(Cl)CS[C@H]12)c1ccccc1
inactive: activity change, negative = inhibition [1] -15.8% [at 10.5 µM] | activity change, negative = inhibition [2] 33.2% [at 10.5 µM] | activity change, negative = inhibition [3] -2.01% [at 10.5 µM] | activity change, negative = inhibition [4] 7.47% [at 10.5 µM] | activity change, negative = inhibition [6] -15.7% [at 10.5 µM]

CC(C)CNCC(C)C
inactive: Potency [1] | Potency [2] | Potency [3] | Potency [4] | Potency [6]

COC(=O)CC(C)=O
inactive: Potency [1] | Potency [2] | Potency [3] | Potency [4] | Potency [5] | Potency [6]

CC(C)(O)C#CC(C)(C)O
inactive: Potency [1] | Potency [2] | Potency [3] | Potency [4] | Potency [6]

C1OCOCO1
inactive: Potency [1] | Potency [2] | Potency [3] | Potency [4] | Potency [5] | Potency [6]

ClC(Cl)(Br)Br
inactive: Potency [2] | Potency [3] | Potency [4] | Potency [5] | Potency [6]
active: Potency [1] 39.2 µM

OCCCC1CCCCC1
inactive: Potency [1] | Potency [2] | Potency [3] | Potency [4] | Potency [5] | Potency [6]

C[N+](C)(C)CCCCCC[N+](C)(C)C
inactive: Potency [1] | Potency [2] | Potency [3] | Potency [4] | Potency [6]

NC(=O)COCCN1CCN(C(c2ccccc2)c2ccc(Cl)cc2)CC1 (configuration not stated)
inactive: Potency [1] | Potency [2] | Potency [3] | Potency [4] | Potency [6]

C=CCCCCCCCCC=O
inactive: Potency [1] | Potency [5]
active: Potency [2] 79.6 µM | Potency [3] 31.7 µM

CC(C)(C)NCCNC(C)(C)C
active: Potency [2] 35.6 µM
inactive: Potency [1] | Potency [3] | Potency [4] | Potency [5] | Potency [6]

CC(C)OC(=O)c1ccccc1
inactive: Potency [1] | Potency [2] | Potency [3] | Potency [4] | Potency [5] | Potency [6]

CC(C)(C)c1ccc(O)c(O)c1
inactive: Potency [2] | Potency [5] | Potency [6]
active: Potency [1] 23.8 µM | Potency [3] 61.5 µM | Potency [4] 41.1 µM

CCCCCSCCCCC
inactive: Potency [1] | Potency [2] | Potency [3] | Potency [4] | Potency [5] | Potency [6]

O=c1n(CCO)c(=O)n(CCO)c(=O)n1CCO
inactive: Potency [1] | Potency [2] | Potency [3] | Potency [4] | Potency [6]

OC[C@]1(O)OC[C@@H](O)[C@H](O)[C@@H]1O
inactive: Potency [1] | Potency [2] | Potency [3] | Potency [4] | Potency [5] | Potency [6]

O=C[C@H](O)[C@@H](O)[C@H](O)[C@H](O)CO
inactive: Potency [1] | Potency [2] | Potency [3] | Potency [4] | Potency [5] | Potency [6]

CN1CCC(=C2c3ccccc3CC(=O)c3sccc32)CC1
inactive: Potency [3] | Potency [4] | Potency [5] | Potency [6]
active: Potency [1] 2.45 µM | Potency [2] 34.7 µM

C=C(C)CS(=O)(=O)O
active: Potency [4] 35.6 µM
inactive: Potency [1] | Potency [2] | Potency [3] | Potency [6]

CC(=O)N(CC(O)CO)c1c(I)c(C(=O)NCCO)c(I)c(C(=O)NCC(O)CO)c1I (configuration not stated)
inactive: Potency [1] | Potency [2] | Potency [3] | Potency [4] | Potency [5] | Potency [6]
